The source of these data is PubChem BioAssay (EPA / NIEHS).

Assay [1] concerns the target human RAR-related Orphan Receptor gamma (RORg), RORC (gene 6097) (UniProt P51449). Put plainly: ATG_RORg_TRANS: Attagene TRANS-FACTORIAL HepG2 Assay for human RAR-related Orphan Receptor gamma (RORg) (AID 2283011; active means hit-call score of the fitted dose curve at least 0.9, where 1 is the maximum). In short, it runs like this:
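Reporter transcripts from a transfected RORg-GAL4 chimera in HepG2 cells were quantified 24 h after dosing by RT-PCR, 6-FAM labelling, HpaI digestion and capillary electrophoresis; increases over DMSO baseline were fitted.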

The target in assay [2] is Retinoic acid receptor RXR-alpha (Homo sapiens) (UniProt P19793). The assay can be described thus: ATG_RXRa_TRANS: Attagene TRANS-FACTORIAL HepG2 Assay for human Retinoid X Receptor alpha (RXRa) (AID 2283012; active means hit-call score of the fitted dose curve at least 0.9, where 1 is the maximum). An outline of the steps:
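Chimeric NR-GAL4 trans-activation in HepG2, 24 h treatment; reporter transcripts quantified by fluorescence on capillary electrophoresis, analysed for upward change from DMSO.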

Assay [3] deals with human Retinoid X Receptor beta (RXRb), RXRB (gene 6257) (UniProt P28702). Put plainly: ATG_RXRb_TRANS: Attagene TRANS-FACTORIAL HepG2 Assay for human Retinoid X Receptor beta (RXRb) (AID 2283013; active means hit-call score of the fitted dose curve at least 0.9, where 1 is the maximum). In short, it runs like this:
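After a 24 h incubation with test chemical, transfected HepG2 cells carrying NR-Gal4 fusions and GAL4-UAS reporter transcription units yield RNA whose reporter cDNA is FAM-labelled, HpaI-cut and sized by capillary electrophoresis; increases over DMSO are scored.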

Read-out in assay [4]: E-selectin (Homo sapiens) (UniProt P16581)
The assay can be described thus: BSK_3C_Eselectin: BioMAP Diversity Plus: 3C Assay for Eselectin Biomarker Activity (AID 2283015).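 On outcome: cell surface E-selectin protein quantified by ELISA 24 h after dosing.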 The conditions noted are these: primary human endothelial cells (HUVEC); actives raise or lower the signal. In short, it runs like this:
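E-selectin ELISA readout, fitted bidirectionally relative to DMSO, taken 24 h post-dosing in HUVEC cultures of the 3C system. Overt cytotoxicity tracked with sulforhodamine B staining of parallel wells.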

Read-out in assay [5]: Interleukin-1 alpha (IL1a), IL1A (gene 3552)
Put plainly: BSK_BE3C_IL1a: BioMAP Diversity Plus: BE3C Assay for Interleukin-1 alpha (IL1a) Biomarker Activity (AID 2283016). The conditions noted are these: primary human bronchial epithelial cells; actives raise or lower the signal. In short, it runs like this: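 Measured in human lung primary bronchial epithelial cells: IL-1a by ELISA at 24 h after dosing, with bidirectional fitting against DMSO.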

Read-out in assay [6]: Monocyte Chemoattractant Protein-1 (MCP1), CCL2 (gene 6347)
Put plainly: BSK_3C_MCP1: BioMAP Diversity Plus: 3C Assay for Monocyte Chemoattractant Protein-1 (MCP1) Biomarker Activity (AID 2283017). Conditions: primary human endothelial cells (HUVEC); actives raise or lower the signal. In short, it runs like this: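 MCP-1 was measured by ELISA 24 h after dosing in primary HUVEC 3C cultures and fitted in both directions relative to DMSO; cytotoxicity was checked by SRB total-protein staining in parallel wells.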

Read-out in assay [7]: Monocyte Chemoattractant Protein-1 (MCP1), CCL2 (gene 6347)
The assay can be described thus: BSK_4H_MCP1: BioMAP Diversity Plus: 4H Assay for Monocyte Chemoattractant Protein-1 (MCP1) Biomarker Activity (AID 2283018). The conditions noted are these: primary human endothelial cells (HUVEC); actives raise or lower the signal. An outline of the steps: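 Primary human umbilical vein endothelium is exposed to chemical for 24 h before MCP-1 is assayed by ELISA. Concentration-response fitted bidirectionally relative to DMSO.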

Read-out in assay [8]: Human Leukocyte Antigen - DR isotype (HLADR), HLA-DRA (gene 3122)
The assay can be described thus: BSK_3C_HLADR: BioMAP Diversity Plus: 3C Assay for Human Leukocyte Antigen - DR isotype (HLADR) Biomarker Activity (AID 2283019).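 On outcome: ELISA of cell-surface HLA-DR on HUVEC 24 h after dosing.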 The conditions noted are these: primary human endothelial cells (HUVEC); actives raise or lower the signal. In short, it runs like this: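 Bidirectional fitting against DMSO was applied to the HLA-DR ELISA signal from human umbilical vein endothelial cells, 24 h post-dose. Cytotoxicity came from parallel SRB total-protein staining; 3C proliferation was counted by SRB at 48 h.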

Read-out in assay [9]: Interleukin-8 (IL8), CXCL8 (gene 3576)
Put plainly: BSK_3C_IL8: BioMAP Diversity Plus: 3C Assay for Interleukin-8 (IL8) Biomarker Activity (AID 2283020). Conditions: primary human endothelial cells (HUVEC); actives raise or lower the signal. An outline of the steps:
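Using DMSO-treated wells as the baseline, bidirectional curve fitting was applied to ELISA-measured IL-8 from human umbilical vein endothelial cultures sampled 24 h after compound addition.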

Assay [10] concerns the target human Thyroid Receptor alpha (THRa1), THRA (gene 7067) (UniProt P10827). Put plainly: ATG_THRa1_TRANS: Attagene TRANS-FACTORIAL HepG2 Assay for human Thyroid Receptor alpha (THRa1) (AID 2283014; active means hit-call score of the fitted dose curve at least 0.9, where 1 is the maximum). An outline of the steps: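 Transcripts from GAL4-UAS-driven reporters, measured after 24 h compound exposure by RT-PCR plus capillary electrophoresis of 6-FAM-labeled fragments, were fitted for gain of signal relative to DMSO. Cells: transiently transfected HepG2 expressing NR-Gal4 chimeras.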

“And” between values parts separate entries of the source, which are not always exact repeats. Equal values may be shown once. Records with an inconclusive call do not appear. The source holds several records for some structures; these can differ, active in one and inactive in another. The source made the active and inactive calls. How the source made its calls, unless noted: active means hit-call score of the fitted dose curve at least 0.9, where 1 is the maximum; inactive means score below 0.9.

Chain of human RAR-related Orphan Receptor gamma (RORg), RORC (gene 6097) (P51449 whole entry, looked up, the tested form may be a part): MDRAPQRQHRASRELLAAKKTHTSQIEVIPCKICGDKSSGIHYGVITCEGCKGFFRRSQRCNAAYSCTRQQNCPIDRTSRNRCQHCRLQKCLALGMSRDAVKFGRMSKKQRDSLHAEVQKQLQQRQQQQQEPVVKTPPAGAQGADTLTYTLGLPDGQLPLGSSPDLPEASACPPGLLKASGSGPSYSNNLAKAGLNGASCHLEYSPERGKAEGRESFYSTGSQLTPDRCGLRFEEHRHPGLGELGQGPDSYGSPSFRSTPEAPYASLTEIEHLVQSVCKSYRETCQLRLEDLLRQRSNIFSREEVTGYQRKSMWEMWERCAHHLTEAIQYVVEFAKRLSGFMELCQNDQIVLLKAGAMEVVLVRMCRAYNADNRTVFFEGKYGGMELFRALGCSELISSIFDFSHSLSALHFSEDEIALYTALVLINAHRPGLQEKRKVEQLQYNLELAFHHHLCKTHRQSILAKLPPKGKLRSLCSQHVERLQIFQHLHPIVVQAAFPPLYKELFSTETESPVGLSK
Chain of human Retinoid X Receptor beta (RXRb), RXRB (gene 6257) (P28702 whole entry, looked up, the tested form may be a part): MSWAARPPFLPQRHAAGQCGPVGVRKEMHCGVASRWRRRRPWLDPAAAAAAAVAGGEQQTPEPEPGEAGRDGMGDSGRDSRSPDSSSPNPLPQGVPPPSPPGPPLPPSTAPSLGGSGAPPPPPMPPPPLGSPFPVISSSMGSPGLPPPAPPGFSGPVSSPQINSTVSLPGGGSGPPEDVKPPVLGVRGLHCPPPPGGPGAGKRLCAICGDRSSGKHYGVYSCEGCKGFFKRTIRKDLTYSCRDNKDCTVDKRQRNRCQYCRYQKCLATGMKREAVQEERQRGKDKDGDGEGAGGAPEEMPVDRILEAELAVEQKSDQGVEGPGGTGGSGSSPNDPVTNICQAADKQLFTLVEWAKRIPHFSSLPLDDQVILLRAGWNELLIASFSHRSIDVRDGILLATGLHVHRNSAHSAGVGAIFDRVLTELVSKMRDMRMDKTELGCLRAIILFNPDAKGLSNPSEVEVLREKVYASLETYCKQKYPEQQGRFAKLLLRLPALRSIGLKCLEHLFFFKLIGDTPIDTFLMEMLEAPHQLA
Chain of human Thyroid Receptor alpha (THRa1), THRA (gene 7067) (P10827 whole entry, looked up, the tested form may be a part): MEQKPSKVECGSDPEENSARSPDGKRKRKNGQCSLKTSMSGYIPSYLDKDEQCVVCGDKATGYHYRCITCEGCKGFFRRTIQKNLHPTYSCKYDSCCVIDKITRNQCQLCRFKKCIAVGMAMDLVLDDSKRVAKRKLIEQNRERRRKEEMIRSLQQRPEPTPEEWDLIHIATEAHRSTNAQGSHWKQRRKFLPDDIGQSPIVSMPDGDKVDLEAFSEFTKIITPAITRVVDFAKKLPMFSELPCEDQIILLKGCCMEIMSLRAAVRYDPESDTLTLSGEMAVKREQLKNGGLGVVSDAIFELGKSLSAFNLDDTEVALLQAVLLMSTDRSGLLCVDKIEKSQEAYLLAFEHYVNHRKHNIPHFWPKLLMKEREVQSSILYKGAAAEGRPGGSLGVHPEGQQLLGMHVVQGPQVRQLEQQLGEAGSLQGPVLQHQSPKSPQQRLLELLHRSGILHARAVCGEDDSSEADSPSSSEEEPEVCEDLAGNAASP
Chain of E-selectin (Homo sapiens) (P16581 whole entry, looked up): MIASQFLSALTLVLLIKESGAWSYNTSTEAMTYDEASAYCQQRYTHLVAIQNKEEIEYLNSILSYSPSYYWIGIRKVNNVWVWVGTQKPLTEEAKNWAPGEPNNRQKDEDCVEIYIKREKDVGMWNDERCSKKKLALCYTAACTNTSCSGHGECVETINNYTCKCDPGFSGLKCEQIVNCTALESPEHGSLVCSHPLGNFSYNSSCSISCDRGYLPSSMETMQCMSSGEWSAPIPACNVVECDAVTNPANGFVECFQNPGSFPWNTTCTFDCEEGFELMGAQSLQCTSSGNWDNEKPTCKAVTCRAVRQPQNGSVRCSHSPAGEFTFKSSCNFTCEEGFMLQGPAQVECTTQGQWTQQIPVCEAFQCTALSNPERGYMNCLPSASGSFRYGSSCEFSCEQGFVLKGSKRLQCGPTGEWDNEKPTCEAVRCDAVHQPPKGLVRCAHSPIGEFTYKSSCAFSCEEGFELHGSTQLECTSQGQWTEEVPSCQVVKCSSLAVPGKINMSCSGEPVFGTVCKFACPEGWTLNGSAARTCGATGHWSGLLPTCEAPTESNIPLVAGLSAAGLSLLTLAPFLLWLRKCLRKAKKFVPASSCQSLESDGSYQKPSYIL
Chain of Retinoic acid receptor RXR-alpha (Homo sapiens) (P19793 whole entry, looked up, the tested form may be a part): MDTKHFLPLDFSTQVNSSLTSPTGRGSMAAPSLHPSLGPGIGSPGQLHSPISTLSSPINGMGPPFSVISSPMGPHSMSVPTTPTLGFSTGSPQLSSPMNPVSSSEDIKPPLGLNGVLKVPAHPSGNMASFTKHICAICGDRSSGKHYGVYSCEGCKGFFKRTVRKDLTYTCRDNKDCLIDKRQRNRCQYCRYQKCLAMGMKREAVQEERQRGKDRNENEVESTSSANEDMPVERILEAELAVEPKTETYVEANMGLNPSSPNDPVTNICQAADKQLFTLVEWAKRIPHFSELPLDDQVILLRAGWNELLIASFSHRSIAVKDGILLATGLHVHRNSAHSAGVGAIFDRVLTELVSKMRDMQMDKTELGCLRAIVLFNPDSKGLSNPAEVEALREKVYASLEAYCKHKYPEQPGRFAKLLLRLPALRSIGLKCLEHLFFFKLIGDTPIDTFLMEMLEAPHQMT

On to `O=C(O)C(F)(F)C(F)(F)C(F)(F)C(F)(F)C(F)(F)C(F)(F)C(F)(F)F`, for which the compound was classed as inactive in assay [1], in [2], in assay [3], in [4], in assay [5] and in [6]. Also, the outcome in assay [7], in assay [8] and in assay [9] was inactive. Further, the half-maximal activity concentration (AC50) is 57 µM (active) and 37.4 µM (active) and 56.2 µM (active) in assay [3]; 30 µM (active) and 16 µM (active) and 22.5 µM (active) in assay [9].
With `CC(C)(C)C(O)C(Oc1ccc(Cl)cc1)n1cncn1` (stereo not given), the compound was called inactive in [1], in [2], in assay [3], in assay [10], in [4] and in [5]. The outcome in assay [6], in assay [7], in assay [8] and in assay [9] was inactive. Further, the figures for the half-maximal activity concentration (AC50) in assay [4] and in [8] were 3.36 µM (active) and 5.49 µM (active), respectively.
Regarding `CCCN(CCOc1c(Cl)cc(Cl)cc1Cl)C(=O)n1ccnc1`, the call in assay [1], in assay [2], in assay [3], in assay [10], in assay [4] and in assay [6] was inactive. In addition, the result in [9] was inactive. Further, the concentration at half-maximal activity (AC50) is 22.1 µM (active) in [5], 20 µM (active) in assay [7] and 37 µM (active) in assay [8].
As to `O=C(Nc1ccccc1)Nc1cnns1`, the result in [1], in assay [2], in assay [3], in assay [4], in [5] and in [6] was inactive. Also, the result in assay [7] and in assay [9] was inactive. Further, in [8], the concentration at half-maximal activity (AC50) was 36.1 µM (active).
For `CCN(CC)C(=O)SCc1ccc(Cl)cc1`, the result in assay [1], in assay [2], in assay [3], in [4], in assay [5] and in assay [7] was inactive. The result in assay [8] was inactive. The AC50 in [6] was 3.72 µM (active).
Turning to `COc1nn(CSP(=S)(OC)OC)c(=O)s1`, the call in assay [1], in assay [2], in assay [3], in assay [10], in assay [4] and in [5] was inactive. For the same compound, the outcome in assay [6], in [7] and in assay [9] was inactive. Also, the half-maximal activity concentration (AC50) in [8] was 36.5 µM (active).
On to `CCS(=O)(=O)c1cccnc1S(=O)(=O)NC(=O)Nc1nc(OC)cc(OC)n1`, for which the outcome in assay [1], in assay [2], in assay [3], in assay [10], in assay [4] and in assay [5] was inactive. In addition, the outcome in assay [6], in assay [7], in assay [8] and in assay [9] was inactive.
In the case of `CCC(C)(C)C(=O)OC1=C(c2ccc(Cl)cc2Cl)C(=O)OC12CCCCC2`, the compound was classed as inactive in assay [1], in [2] and in assay [10]. Also, the AC50 in [4] is 19.9 µM (active); in [5] it was 31 µM (active); in assay [6], 29.4 µM (active); in assay [7], 15.1 µM (active); in [8], 11 µM (active); in assay [9], 30.9 µM (active).
As to `O=S(=O)(O)C(F)(F)C(F)(F)C(F)(F)C(F)(F)C(F)(F)C(F)(F)C(F)(F)C(F)(F)F`, the call in [1], in assay [2], in assay [3], in assay [10], in assay [4] and in assay [5] was inactive. In addition, the result in assay [6], in assay [7], in [8] and in assay [9] was inactive. Further, the half-maximal activity concentration (AC50) is 161 µM (active) in assay [3]; 12 µM (active) and 17.6 µM (active) in assay [4]; 34.1 µM (active) [middle of 4 runs] in assay [5].
Turning to `CCc1ccc(C(=O)NN(C(=O)c2cc(C)cc(C)c2)C(C)(C)C)cc1`, the compound was called inactive in assay [1], in assay [2], in assay [3], in assay [4], in [5] and in [7]. For the same compound, the result in assay [8] and in [9] was inactive. For the same compound, the AC50 in [6] is 4.84 µM (active).
Take `N#CN`: the result in assay [1], in [3], in assay [4], in assay [5], in [6] and in assay [7] was inactive. Also, the result in assay [8] and in assay [9] was inactive.
Regarding `Oc1cc(Cl)ccc1Oc1ccc(Cl)cc1Cl`, the outcome in assay [1], in assay [2] and in assay [10] was inactive. Besides, the concentration at half-maximal activity (AC50) in assay [2] was 18 µM (active); in assay [3], 7.45 µM (active) [middle of 7 runs]; in assay [4], 14.4 µM (active) and 13.7 µM (active) and 24.9 µM (active); in [5] it was 32.1 µM (active) and 36.1 µM (active) and 31.2 µM (active); in assay [6], 32.9 µM (active) [middle of 4 runs]; in assay [7] it was 11.6 µM (active) [middle of 4 runs]. In addition, the half-maximal activity concentration (AC50) in assay [8] was 13.9 µM (active) [middle of 4 runs]; in [9] it was 27.3 µM (active) [middle of 4 runs].
